# Source: PubChem BioAssay
# Test system: Sonic hedgehog protein (Shh)
# Experiment: small-molecule binders of Shh protein, primary screen, biochemical, small-molecule microarray, 635/667 nm fluorescence (AID 1151);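 note: Shh protein binding to compounds spotted on small-molecule microarray slides; score combines spot fluorescence intensity with signal-to-noise across triplicate slides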
# Conditions: small-molecule microarray binding, 635 nm fluorescence; higher = more signal
row,SMILES,composite z-score
1,COCCn1c(C(=O)N2CCCC2)cc2c1C[C@H]1CN(C(=O)c3ccccc3)[C@@](Cc3ccccc3)(C(=O)OC)[C@@H]21,-0.193
2,CC(C)(C)N1CC=CC23O[C@@H]4/C=C\CCCOC(=O)C4[C@H]2C(=O)N(CCCCCCO)[C@@H]3C1=O (some centres undefined),-0.22
3,CCCC[C@@H](O)C1=C(COC)Cn2c(=O)n(-c3ccccc3)c(=O)n2[C@H]1CO,0.223
4,COC(=O)[C@@H]1N=C(c2ccc(OCCCO)cc2)O[C@@H]1c1ccccc1CN=[N+]=[N-],0.0121
5,CN1C=C(C(=O)OCCS(C)(=O)=O)C(C(=O)OCCS(C)(=O)=O)=CC(CCCO)=CC1c1ccc(CN2CCCC2)cc1 (centres undefined),1.06
6,COCCOC(=O)N1C(=O)[C@@]2(c3ccccc31)[C@H](C(N)=O)[C@H]1C(=O)O[C@H](c3ccccc3)[C@H](c3ccccc3)N1[C@@H]2c1ccc(OCCO)cc1,1.9
7,CC(C)CNC(=O)[C@@H]1c2ccccc2C(=O)N(C(C)C)[C@H]1c1ccc(CO)cc1,0.35
8,CC(C)c1ccc(NN2C(C(O)C(C)C)C=CC3C(=O)N(c4ccccc4)C(=O)C32)cc1 (centres undefined),-0.316
9,COCCOC(=O)N1C(=O)[C@@]2(c3cc(C#CCC(C(=O)OC)C(=O)OC)ccc31)[C@H](C(=O)N1CCCCCCC1)[C@H]1C(=O)O[C@H](c3ccccc3)[C@H](c3ccccc3)N1[C@@H]2c1ccccc1OCCO,2.06
10,O=C(NCCO)C1=C[C@H](Oc2ccccc2I)[C@@H](O)[C@H](NCc2ccc(F)cc2)C1,2.08
11,COC(=O)Cn1c(C(=O)N(C)C)cc2c1C[C@H]1CN(C(=O)c3ccccc3)[C@@](Cc3ccc(OC)cc3)(C(=O)OC)[C@@H]21,-0.333
12,[N-]=[N+]=NCc1ccccc1C[C@]1(C(=O)NCc2ccccc2)N=C(c2ccc(OCCCO)cc2)O[C@H]1c1ccccc1CN=[N+]=[N-],-0.603
13,CC(=O)NCCCC[C@@H]1NC(=O)[C@H]2C[C@@H](C(=O)NCCCCCC[N+](C)(C)C)[C@@H](c3ccc(O)cc3)N2C1=O,2.1
14,[N-]=[N+]=NCc1ccccc1C[C@]1(C(=O)N2CCCCC2)N=C(c2ccc(OCCCO)cc2)O[C@H]1c1ccccc1,-0.655
15,COc1ccc(CCNC(=O)[C@@]2(Sc3ccc(C)cc3)CC(=O)N(C(C)C)[C@@H]2c2ccc(CO)cc2)cc1,-1.6
16,COC(=O)C(CC#Cc1ccc2c(c1)[C@]1(C(=O)N2)[C@H](c2ccc(O)cc2)N2[C@H](c3ccccc3)[C@H](c3ccccc3)OC(=O)[C@H]2[C@@H]1C(=O)N1CCc2cc(OC)c(OC)cc2C1)C(=O)OC,1.31
17,COc1ccccc1CN1C(=O)c2ccccc2[C@](Cc2ccccc2I)(C(=O)NCCCN(C)C)[C@@H]1c1ccc(CO)cc1,0.814
18,CN1C(=O)C2C(C1=O)C1C=C(c3ccc(CO)cc3)C2C(c2cccs2)N1C (centres undefined),0.237
19,NCCCC[C@@H]1NC(=O)[C@H]2C[C@@H](C(=O)NCc3ccc(F)cc3)[C@@H](c3cccc(OCCO)c3)N2C1=O,2.07
20,CC(C)(C)OC(=O)CC[C@]1(C(=O)N2CCOCC2)N=C(c2ccc(OCCCO)cc2)O[C@H]1c1ccccc1CN=[N+]=[N-],0.242
21,CC(C)[C@@H](C(=O)O)n1cc(-c2ccccc2)nn1,0.128
22,NCCCC[C@@H]1NC(=O)[C@H]2C[C@@H](C(=O)NCc3ccc(F)cc3)[C@@H](c3ccc(O)cc3)N2C1=O,1.11
23,O=C1OCCC=C[C@H]2OC34C=CCN(c5ccc(Cl)cc5)C(=O)[C@H]3N(CCO)C(=O)[C@@H]4C12 (some centres undefined),-0.524
24,O=C1O[C@@H](c2ccccc2)[C@@H](c2ccccc2)N2[C@@H](c3ccc(O)cc3)[C@]3(C(=O)Nc4ccc(C#CC5=CCCCC5)cc43)[C@@H](C(=O)N3CCCCCCC3)[C@H]12,1.95
